High-throughput results as filed in PubChem.
This is one part of a sample in which hits are shown more often than they occur.
Tg IFNy HTS: inhibitors of Toxoplasma gondii growth with IFN-gamma; AID 1259416; actives 3.8% (n = 69,000); activity change, negative = inhibition, % (concentration not given with the values); Toxoplasma gondii growth in IFN-gamma-treated host cells; stronger effect = lower value; in the data active means activity change below about -70%, passing the limit was not always enough;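 further: host cells are HeLa cells infected with Toxoplasma gondii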
Hits are given with their value; 0 = inactive; ! = not active in a repeat.

SMILES	Tg IFNy HTS
CCN(C)Cc1ccc(-c2nc(-c3ccncc3)cc(=O)[nH]2)cc1	0
COCCC(=O)N1Cc2nccn2CC(COCc2cccnc2)C1 (centres undefined)	0
CO[C@@H]1CN(C)C(=O)c2cc(NC(=O)Nc3c(C)noc3C)ccc2OC[C@H](C)NC[C@H]1C	0
CC(C)(O)C#Cc1cccc(C(=O)NCc2ccccc2-n2ccnc2)c1	0
Cc1cncc(C(=O)N2CCOC3CC(COc4ccccn4)CC32)c1 (centres undefined)	0
NC(=O)Cc1cccc(C(=O)c2ccccc2)c1N	0
COCCN1CCC2(CC1)CC(NCc1ccc(C)s1)c1ccccc12 (centres undefined)	0
COC(=O)c1c(NCCC(C)C)c2cccc(Cl)c2[nH]c1=O	-85.2
O=C(NCCc1c[nH]c2ccc(Cl)cc12)c1sc2ncccc2c1-n1cccc1	0
O=C1CCCN1[C@H]1CN(C(=O)Cc2ccc(F)cc2)[C@H]2CCCO[C@@H]12	0
CCN(Cc1cccc(C(=O)Nc2cnn(C)c2)c1)Cc1nc(C)no1	0
O=C(NCCc1c[nH]c2ccc(Cl)cc12)c1cc(-c2cccnc2)nc2ccccc12	0
O=C(CSc1nc2c(c(=O)n1-c1ccccc1)SCC2)Nc1ccc(-c2ccccc2)cn1	-72.7
CN(CCCc1cnn(C)c1)Cc1cc2ccc(F)cc2[nH]c1=O	0
CCn1c(=O)c(-c2ccn[nH]2)cc2c(C)nc(N)nc21	-74.4
CN1c2ccccc2[C@H]2CN(C(=O)CCC(=O)O)CC[C@H]21	0
COc1cc(/C=C/C(=O)N2CCN(CC(=O)N3CCCC3)CC2)cc(OC)c1OC	0
CNC(=O)c1ccc(-c2ccnc3c2ccn3C)o1	0
COc1ccc(CC(=O)Nc2ccc(-c3nc(Cn4nc(C)cc4C)c(C)o3)cc2)cc1	0
Cc1ccn2c3c(nc2c1)CNC(=O)CC3c1ccc(C(=O)O)s1 (centres undefined)	0
O=C(NCc1cccc(F)c1)N1CCC2(CC(=O)N(c3ccccc3)C2)C1 (centres undefined)	0
O=C(CN1CCCC1Cn1cccn1)Nc1ccnn1C1CCCC1 (centres undefined)	0
COc1ccc(OC)c(-c2ncnc3sccc23)c1	0
O=C(Nc1ccc(F)cc1)c1nc[nH]c1C(=O)NC1CCOc2ccccc21 (centres undefined)	0
COc1cccc(-c2noc(-c3c(O)c4cc(C)ccc4[nH]c3=O)n2)c1OC	0
SMILES	Tg IFNy HTS
COc1ccc(-n2c(-c3ccccc3)cnc2SCC(=O)Nc2cc(C)cc(C)c2)cc1	-98
COc1ccc(S(=O)(=O)NCc2nc(-c3ccc(C)cc3)oc2C)cc1OC	0
Cc1ccccc1NC(=O)N1CCC[C@@]2(C(=O)N(C)C)CN(c3ccccn3)C[C@H]2C1	0
Cc1ccc(-c2nc(Cn3nnc(C(=O)NCc4ccc5c(c4)OCO5)c3C)c(C)o2)cc1	0
CC(C)(C)c1ccc(C(O)CCCN2CCC(C(O)(c3ccccc3)c3ccccc3)CC2)cc1 (centres undefined)	-91!
Cc1ncc(C(=O)N2CCCC(CCc3ccc(F)cc3)C2)s1 (centres undefined)	0
Cn1cnc(-c2nc(C(=O)NCC3CCCO3)c3ccccn23)c1 (centres undefined)	0
CC(C)CN1C(=O)N(Cc2ccccn2)C(=O)C12CCN(Cc1ccc(CO)o1)CC2	0
O=C(CSc1nnc(CNc2ccc(F)cc2)o1)N1CCc2ccccc2C1	-81.0
CCOc1ccc(CCC(=O)N2CCCc3c(cnn3C)C2)cc1	0
Cc1cc(C)n(-c2cccc(C(=O)N(CCO)Cc3ccco3)c2)n1	0
Cn1cnc2c(NCc3ccccc3)nc(NCCO)nc21	0
O=C(Nc1ncn[nH]1)c1sc2ccccc2c1Cl	0
c1ccc2c(-c3cc(NC4CCNCC4)nc4[nH]ccc34)n[nH]c2c1	-75
O=C(c1ccccc1)c1ccccc1C(=O)c1ccccc1	0
C=C[C@@H]1C[C@]1(NC(=O)[C@@H]1C[C@@H](Oc2ncc(OC)c3ccc(Cl)cc23)CN1C(=O)[C@@H](NC(=O)OC(C)(C)C)C(C)(C)C)C(=O)NS(=O)(=O)C1CC1	-73
Cc1ccccc1NC(=O)c1cncc(NS(=O)(=O)c2ccc(Br)cc2)c1	0
O=C(NC1(C#Cc2nccs2)CCCCC1)C1CCN(CCc2ccccn2)CC1	0
O=C(c1cccc2ncccc12)N1CC2C[C@@H]3CC1C[C@H](C2)C3	0
Cc1cccc(NC(=O)N2CCC3(CC2)Nc2cc(F)ccc2-n2cccc23)c1	0
O=C(Cc1ccc(Cl)cc1)N1CC2(CCN(Cc3ccc(C(F)(F)F)cc3)CC2)C1	-79.6
CCOc1ccccc1CNC(=O)Cn1ncc2c(N3CCOCC3)ncnc21	0
Cn1cc(CN2CCCC23CCN(c2cccc(F)c2)CC3)cn1	0
Cc1cccc(C(C(=O)NCc2ccc(CN)cc2)N(C)C)c1 (centres undefined)	0
Cc1nc(-c2ccccn2)nc(SCc2ccccc2)c1Cl	-89.3
SMILES	Tg IFNy HTS
C[C@@H]1CN([C@@H](C)CO)C(=O)c2cc(NC(=O)Nc3ccc(C(F)(F)F)cc3)ccc2O[C@@H](C)CCCCO[C@@H]1CN(C)S(=O)(=O)c1ccc(Cl)cc1	0
Cc1ccc2c(c1C)-n1cccc1C1(CCN(S(=O)(=O)c3cnc[nH]3)CC1)N2	0
CN(Cc1cc(C2CC2)n[nH]1)C(=O)CCc1cn2ccccc2n1	0
COc1ccc(C#Cc2cccc(-c3nc(C(=O)N4CCN(Cc5ccccc5)CC4)cc4c3[C@@H](CCO)N(S(=O)C(C)(C)C)C4)c2)cc1OC (some centres undefined)	0
COC[C@H]1CCCN1Cc1ccc(C(=O)Nc2cnn(C)c2)cc1	0
CCNc1ncc(CN2CCn3nc(C(=O)N4CCCC4)cc3C2)cn1	0
COc1ccc(S(=O)(=O)Nc2ccc3c(c2)C(=O)N([C@H](C)CO)C[C@H](C)[C@@H](CN(C)S(=O)(=O)c2ccc(Cl)cc2)OCCCC[C@H](C)O3)cc1	-113
O=C(CCc1c[nH]c2ccccc12)N1CCN(c2cc(-c3cccnc3)[nH]n2)CC1	0
CN(C)C(=O)COCC1CN(CC2CCOC2)Cc2ccnn2C1 (centres undefined)	0
CC(C)N=C(N)/N=C(\N)Nc1ccc(Cl)cc1	0
Nc1cc(N)nc(SCc2ccccc2)n1	0
CCc1ccc(NC(=O)Cn2ncc3c(N4CCCCCC4)ncnc32)cc1	0
CCc1cccc(NC(=O)CN2C(=O)CCc3cc(S(=O)(=O)N4CCCCC4C)ccc32)c1 (centres undefined)	-77
COc1ccccc1OCc1cc(C(=O)N(C)Cc2cc(C)no2)no1	0
COC(=O)c1cnc(NN2C(=O)CCC2=O)nc1C(F)(F)F	0
CCNc1ncc(CN(C)Cc2cccc3ncccc23)cn1	0
C=CC1CN2CCC1CC2[C@@H](O)c1ccnc2ccc(OC)cc12 (some centres undefined)	0
OC(CNCc1cc2ccccc2s1)C(F)(F)F (centres undefined)	-86.0
Cc1cc(C)n(Cc2nc(-c3ccc(NC(=O)c4ccc5c(c4)OCO5)cc3)oc2C)n1	-98
C[C@@H]1CCCCO[C@H](CN(C)S(=O)(=O)c2ccc(Cl)cc2)[C@@H](C)CN([C@@H](C)CO)C(=O)c2cc(NC(=O)Nc3ccc(C(F)(F)F)cc3)ccc2O1	0
CCOc1ccc(CCNc2nc(-c3ccc(OC)cc3)nc3ccccc23)cc1OCC	0
CC1CCN(S(=O)(=O)c2ccc3c(c2)CCC(=O)N3CC(=O)Nc2cccnc2)CC1	0
OCCOc1ccccc1-c1nccn1-c1ccc2c(c1)CCC2	0
COc1ccc(NC(=O)c2nnn(Cc3nc(-c4ccccc4)oc3C)c2C)c(OC)c1	0
COc1ccc(-c2coc3cc(O)ccc3c2=O)c(O)c1O	0
CC(C)CC(=O)Nc1ccc2c(c1)CCC(=O)N2CC(C)C	0
Cc1occc1C(=O)N1CCCn2c(nc(Cn3cncn3)cc2=O)C1	0
Fc1cccc(CSc2nc(NC3CCCCC3)c3ccccc3n2)c1	-76
O=C(NC1CCCCNC1=O)c1cn(S(=O)(=O)c2ccccc2)c2ccccc12 (centres undefined)	0
